Data reported in PubChem BioAssay (EPA / NIEHS).
Calls of active or inactive are those of the source. Rule for the calls: active = hit-call score of the fitted dose curve at least 0.9, where 1 is the maximum; inactive = score below 0.9.

Tests used:
Details in all cases: primary human HUVEC with PBMC; actives raise or lower the signal
[1] = read-out: Interleukin-1 alpha (IL1a), IL1A (gene 3552); experiment: BSK_LPS_IL1a: BioMAP Diversity Plus: LPS Assay for Interleukin-1 alpha (IL1a) Biomarker Activity (AID 2283080)
In short: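 Human umbilical vein endothelial cells co-cultured with PBMC and stimulated with LPS; IL-1a measured by ELISA 24 h after dosing. Bidirectional fitting against DMSO; cytotoxicity checked by SRB staining in parallel cultures.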

[2] = read-out: Monocyte Chemoattractant Protein-1 (MCP1), CCL2 (gene 6347); experiment: BSK_LPS_MCP1: BioMAP Diversity Plus: LPS Assay for Monocyte Chemoattractant Protein-1 (MCP1) Biomarker Activity (AID 2283081);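 for AC50: secreted MCP-1 protein quantified by ELISA in culture supernatant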
In short: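 Human umbilical vein endothelial cells co-cultured with PBMC, LPS-stimulated; secreted MCP-1 measured by ELISA 24 h after compound addition. Bidirectional curve fitting against DMSO baseline; SRB total-protein staining in parallel cultures for cytotoxicity.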

[3] = BSK_LPS_PGE2: BioMAP Diversity Plus: LPS Assay for Prostaglandin E2 (PGE2) Biomarker Activity (AID 2283082);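 for AC50: secreted prostaglandin E2 measured by ELISA in LPS-stimulated co-culture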
In short: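 ELISA read-out of PGE2 from human umbilical vein endothelial cells co-cultured with peripheral blood mononuclear cells under LPS, 24 h post-dose. Gain or loss of signal scored relative to DMSO baseline.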

[4] = read-out: Macrophage colony-stimulating factor (MCSF), CSF1 (gene 1435); experiment: BSK_LPS_MCSF: BioMAP Diversity Plus: LPS Assay for Macrophage colony-stimulating factor (MCSF) Biomarker Activity (AID 2283083)
In short: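 HUVEC–PBMC co-culture, M-CSF measured by ELISA 24 h after chemical dosing. Fitted in both directions relative to DMSO as negative control; overt cytotoxicity assessed by SRB total-protein staining in parallel cultures.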

[5] = read-out: Tissue Factor, F3 (gene 2152); experiment: BSK_LPS_TissueFactor: BioMAP Diversity Plus: LPS Assay for Tissue Factor Biomarker Activity (AID 2283084)
In short: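 Human umbilical vein endothelial cells co-cultured with PBMC were dosed with compound. Cell-surface CD142 was measured by ELISA 24 h later. Activity was fitted bidirectionally against DMSO, with SRB total-protein staining in parallel cultures for cytotoxicity.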

[6] = read-out: Tumor necrosis factor (Homo sapiens) (UniProt P01375); experiment: BSK_LPS_TNFa: BioMAP Diversity Plus: LPS Assay for Tumour Necrosis Factor alpha (TNFa) Biomarker Activity (AID 2283085);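 for AC50: TNFa protein level quantified by ELISA in the co-culture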
In short: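 HUVEC/PBMC co-culture, LPS-stimulated; 24 h post-dose; TNFa by ELISA; gain or loss of signal fitted bidirectionally vs DMSO baseline.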

[7] = read-out: Vascular cell adhesion molecule 1 (VCAM1), VCAM1 (gene 7412); experiment: BSK_LPS_VCAM1: BioMAP Diversity Plus: LPS Assay for Vascular cell adhesion molecule 1 (VCAM1) Biomarker Activity (AID 2283086)
In short: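 ELISA read-out of VCAM-1 at 24 h post-dosing in an LPS-driven HUVEC/PBMC primary human co-culture; gain or loss of signal fitted bidirectionally against DMSO baseline. Cytotoxicity tracked in parallel cultures by SRB total-protein staining.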

CD38, CD38 (gene 952) = experiment: BSK_SAg_CD38: BioMAP Diversity Plus: SAg Assay for CD38 Biomarker Activity (AID 2283087)
In short: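 Measures CD38 on a human endothelial/PBMC co-culture driven by SEB and TSST-1, 24 h after compound exposure, using ELISA with fluorescence detection; DMSO defines baseline for bidirectional curve fitting.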

CD40, CD40 (gene 958) = experiment: BSK_SAg_CD40: BioMAP Diversity Plus: SAg Assay for CD40 Biomarker Activity (AID 2283088)
In short: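 HUVEC plus PBMC co-culture, superantigen-activated, with CD40 read by ELISA 24 h after dosing. Curves fitted in both directions against DMSO. Overt cytotoxicity checked by parallel SRB total-protein staining.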

CD69, CD69 (gene 969) = experiment: BSK_SAg_CD69: BioMAP Diversity Plus: SAg Assay for CD69 Biomarker Activity (AID 2283089);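 for AC50: cell surface CD69 protein quantified by ELISA with fluorescence detection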
In short: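 ELISA, fluorescence read-out: CD69 on human umbilical vein endothelial cell + PBMC co-culture, 24 h post-dosing. Gain or loss of signal fitted bidirectionally against DMSO baseline.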

Measured: AC50

Sequence of Tumor necrosis factor (Homo sapiens) (P01375 whole entry, looked up): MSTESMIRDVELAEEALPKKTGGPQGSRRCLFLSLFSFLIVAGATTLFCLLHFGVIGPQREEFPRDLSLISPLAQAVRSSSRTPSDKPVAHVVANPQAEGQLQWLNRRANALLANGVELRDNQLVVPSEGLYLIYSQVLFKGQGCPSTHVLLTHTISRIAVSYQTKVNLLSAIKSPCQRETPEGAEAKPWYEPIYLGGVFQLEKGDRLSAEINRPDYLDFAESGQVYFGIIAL

CC(C)(C)C(O)/C(=C\c1ccc(Cl)cc1Cl)n1cncn1 (stereo not given)
inactive: [5] | [6]
active: [1] 33.2 µM | [2] 30.5 µM | [3] 994 nM | [4] 20.6 µM | [7] 27.6 µM | CD38, CD38 (gene 952) 27.5 µM | CD40, CD40 (gene 958) 25.6 µM | CD69, CD69 (gene 969) 15.8 µM

COC(=O)c1ccccc1S(=O)(=O)NC(=O)N(C)c1nc(C)nc(OC)n1
inactive: [1] | [2] | [3] | [4] | [5] | [6] | [7] | CD38, CD38 (gene 952) | CD40, CD40 (gene 958) | CD69, CD69 (gene 969)

COc1cc(OC)nc(NC(=O)NS(=O)(=O)c2cc(NC=O)ccc2C(=O)N(C)C)n1
inactive: [1] | [2] | [3] | [4] | [5] | [6] | [7] | CD38, CD38 (gene 952) | CD40, CD40 (gene 958) | CD69, CD69 (gene 969)

Clc1ccccc1-c1nnc(-c2ccccc2Cl)nn1
inactive: [1] | [2] | [3] | [4] | [5] | [6] | [7] | CD38, CD38 (gene 952) | CD40, CD40 (gene 958) | CD69, CD69 (gene 969)

CCC(C)Nc1c([N+](=O)[O-])cc(C(C)(C)C)cc1[N+](=O)[O-] (stereo not given)
inactive: [1] | [2] | [3] | [5] | [6]
active: [4] 11.1 µM | [7] 22.8 µM | CD38, CD38 (gene 952) 16.6 µM | CD40, CD40 (gene 958) 30.7 µM | CD69, CD69 (gene 969) 15.6 µM

O=C(O)COc1ccc(Cl)cc1Cl
inactive: [1] | [2] | [3] | [4] | [5] | [6] | [7] | CD38, CD38 (gene 952) | CD40, CD40 (gene 958) | CD69, CD69 (gene 969)

C[C@H]1[C@H](c2ccc(Cl)cc2)SC(=O)N1C(=O)NC1CCCCC1
inactive: [3] | [5] | [6]
active: [1] 26.4 µM | [2] 20.1 µM | [4] 14.6 µM | [7] 12.5 µM | CD38, CD38 (gene 952) 16 µM | CD40, CD40 (gene 958) 15.4 µM | CD69, CD69 (gene 969) 13.5 µM

N#CN
inactive: [1] | [2] | [3] | [4] | [5] | [6] | [7] | CD38, CD38 (gene 952) | CD40, CD40 (gene 958) | CD69, CD69 (gene 969)

N#Cc1c(Cl)c(Cl)c(Cl)c(C#N)c1Cl
active: [1] 1.03 µM | [2] 1.16 µM | [3] 148 nM | [4] 0.924 µM | [5] 332 nM | [6] 0.134 µM | [7] 0.773 µM | CD38, CD38 (gene 952) 0.953 µM | CD40, CD40 (gene 958) 0.459 µM | CD69, CD69 (gene 969) 1.35 µM

CC[C@H](C)[C@H]1O[C@]2(C=C[C@@H]1C)C[C@@H]1C[C@@H](C/C=C(\C)[C@@H](O[C@H]3C[C@H](OC)[C@@H](O[C@H]4C[C@H](OC)[C@@H](O)[C@H](C)O4)[C@H](C)O3)[C@@H](C)/C=C/C=C3\CO[C@@H]4[C@H](O)C(C)=C[C@@H](C(=O)O1)[C@]34O)O2 (tested in a mixture with another compound)
active: [1] 6.51 µM | [2] 8.83 µM | [4] 9.77 µM | [6] 10.3 µM | [7] 6.17 µM | CD38, CD38 (gene 952) 7.86 µM | CD40, CD40 (gene 958) 5.74 µM | CD69, CD69 (gene 969) 7.28 µM
inactive: [3] | [5]

CNC(=O)/C=C(\C)OP(=O)(OC)OC
inactive: [1] | [2] | [3] | [4] | [5] | [6] | [7] | CD38, CD38 (gene 952) | CD40, CD40 (gene 958) | CD69, CD69 (gene 969)

CCOC1Oc2ccc(OS(C)(=O)=O)cc2C1(C)C (stereo not given)
inactive: [1] | [2] | [3] | [4] | [5] | [6] | [7] | CD38, CD38 (gene 952) | CD40, CD40 (gene 958)
active: CD69, CD69 (gene 969) 18.4 µM

CC(C)OC(=O)Nc1cccc(Cl)c1
active: [3] 6130 nM
inactive: [1] | [2] | [4] | [5] | [6] | [7] | CD38, CD38 (gene 952) | CD40, CD40 (gene 958) | CD69, CD69 (gene 969)
